Measurements: the supplement of paper PMC6992640
± gives the standard deviation of the averaged measurements.

Tests used:
Test in all cases: cell viability (% of vehicle); higher = less cytotoxic
Conditions in all cases: 10 µM; 72 h
[1] = system: HCI01 (cells of a triple-negative basal-like breast cancer xenograft)
[2] = system: HCI03 (cells of an ER-positive luminal breast cancer xenograft)
[3] = system: HCI09 (cells of a triple-negative luminal androgen receptor type breast cancer xenograft)
[4] = system: HCI11 (cells of an ER-positive luminal breast cancer xenograft)
[5] = system: HCI16 (cells of a triple-negative basal-like breast cancer xenograft)
[6] = system: UCD52 (cells of a triple-negative basal-like breast cancer xenograft)
[7] = system: WHIM2 (cells of a triple-negative basal-like breast cancer xenograft)
[8] = system: WHIM30 (cells of a triple-negative basal-like breast cancer xenograft)
[9] = system: HCI13 (cells of an ER-positive luminal breast cancer xenograft)
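Note: PDX cells carrying CMV promoter-driven luciferase, viability read as total photon flux per second by IVIS imaging following D-luciferin, vehicle control 0.1% DMSO.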

Compound | cell viability [1] | cell viability [2] | cell viability [3] | cell viability [4] | cell viability [5] | cell viability [6] | cell viability [7] | cell viability [8] | cell viability [9]
O=C(Nc1c(Cl)cncc1Cl)c1ccc(OC(F)F)c(OCC2CC2)c1 [Roflumilast] | 150 ± 8.4 | 145 | 118 ± 55 | 124 | 196 | 119 ± 10 | 104 ± 15 | 151 ± 5.7 | –
CCCc1nc2c(C)cc(-c3nc4ccccc4n3C)cc2n1Cc1ccc(-c2ccccc2C(=O)O)cc1 [Telmisattan] | 107 ± 23 | 111 | 113 ± 59 | 101 | 116 | 122.3 ± 0.62 | 85 ± 18 | 146 ± 1.6 | –
O[C@@H]1CO[C@H]2[C@@H]1OC[C@@H]2O [Isosorbide] | 115 ± 23 | 147 | 103 ± 2.9 | 102 | 116 | 99.9 ± 3.7 | 107.6 ± 0.11 | 112 ± 15 | –
CO[C@H]1C(=O)[C@]2(C)[C@@H](OC)C[C@H]3OC[C@@]3(OC(C)=O)[C@H]2[C@H](OC(=O)c2ccccc2)[C@]2(O)C[C@H](OC(=O)[C@H](O)[C@@H](NC(=O)OC(C)(C)C)c3ccccc3)C(C)=C1C2(C)C [Cabazitaxel] | 78.1 ± 51 | 113 | 66.2 ± 5.4 | 89.2 | – | 70.3 ± 4.9 | 72 ± 11 | 107 ± 4.8 | 106 ± 5.1
O=C(Nc1cccc2c(=O)cc(-c3nn[nH]n3)oc12)c1ccc(OCCCCc2ccccc2)cc1 [Pranlukast] | 96.3 ± 9.7 | 97.5 | 64 ± 5.3 | 101 | 147 | 102 ± 2.1 | 65.3 ± 11 | 152 ± 11 | –
CCC1C(=O)N(C)c2cnc(Nc3ccc(C(=O)NC4CCC(N5CCN(CC6CC6)CC5)CC4)cc3OC)nc2N1C(C)C (centres undefined) [BI6727 (Volasertib)] | 82.6 ± 50 | 85.1 | 26.4 ± 0.95 | 115 | – | 116 ± 4.4 | 43.5 ± 8.7 | 176.9 ± 1.6 | 84.6 ± 29
Cc1onc(-c2ccccc2)c1C(=O)NC1C(=O)N2C1SC(C)(C)C2C(=O)[O-].O.[Na+] (centres undefined) [Oxacillin sodium monohydrate] | 114 ± 12 | 150 | 116 ± 24 | 110 | 127 | 105 ± 5 | 91 ± 13 | 168 ± 8.6 | –
CCC(=O)OC1(C(=O)CCl)C(C)CC2C3CCC4=CC(=O)C=CC4(C)C3(F)C(O)CC21C (centres undefined) [Clobetasol propionate] | 116 ± 22 | 125 | 116 ± 54 | 132 | 196 | 142 ± 10 | 91 ± 25 | – | –
CCCc1nc(C(C)(C)O)c(C(=O)O)n1Cc1ccc(-c2ccccc2-c2nn[nH]n2)cc1 [Olmesartan] | 117 ± 4 | 121 | 130 ± 18 | 113 | 136 | 121 ± 15 | 91.2 ± 3.6 | 154 ± 25 | –
CC12CCC3c4ccc(O)cc4CCC3C1CCC2O (centres undefined) [Estradiol] | 99.8 ± 4.7 | 111 | 91.4 ± 4.4 | 93 | 91.4 | 85.9 ± 4.8 | 108 ± 28 | 74.2 ± 6.9 | –
CC(NCCc1ccc(O)cc1)C(O)c1ccc(O)cc1.Cl (centres undefined) [Ritodrine HCl] | 111 ± 11 | 116 | 101 ± 21 | 106 | 111 | 86.3 ± 4.5 | 97.8 ± 37 | 111 ± 4.8 | –
O=C(NS(=O)(=O)c1ccc(Br)s1)c1ccc(Cl)cc1Cl [Tasisulam] | 183 ± 32 | 126 | 84.1 ± 17 | 148 | – | 115 ± 25 | 167 ± 16 | 172 ± 15 | 158 ± 6
O=c1c(O)c(-c2ccc(O)c(O)c2)oc2cc(O)cc(O)c12 [Quercetin] | 124 ± 46 | 123 | 141 ± 4.7 | 99.2 | 151 | 102 ± 1.3 | 107.1 ± 0.64 | 128 ± 17 | –
CC12CCC3c4ccc(O)cc4CCC3C1CCC2=O (centres undefined) [Estrone] | 99.5 ± 6.1 | 112 | 97.3 ± 9.7 | 102 | 89.5 | 87.3 ± 6.6 | 113 ± 22 | 153 ± 14 | –
O=C([O-])CC(O)CC(O)C=Cc1c(C2CC2)nc2ccccc2c1-c1ccc(F)cc1.O=C([O-])CC(O)CC(O)C=Cc1c(C2CC2)nc2ccccc2c1-c1ccc(F)cc1.[Ca+2] (centres undefined) [Pitavastatin Calcium] | 83.9 ± 10 | 78.4 | 53.9 ± 27 | – | 113 | 50.2 ± 1.3 | 67.8 ± 23 | 93.3 ± 4.9 | 148 ± 27
Oc1ccc(OCc2ccccc2)cc1 [Monobenzone] | 187 ± 11 | 180 | – | 157 | 153 | 167 ± 14 | 145 ± 23 | – | 181 ± 4.9
CC1(C)O[C@@H]2C[C@H]3[C@@H]4CCC5=CC(=O)C=C[C@]5(C)[C@H]4[C@@H](O)C[C@]3(C)[C@]2(C(=O)CO)O1 [Desonide] | 84.8 ± 63 | 176 | 117 ± 43 | 125 | – | 144 ± 8.6 | 96.1 ± 15 | 127 ± 17 | –
CC(=O)OCC(=O)[C@@]12OC(C)(C)O[C@@H]1C[C@H]1[C@@H]3C[C@H](F)C4=CC(=O)C=C[C@]4(C)[C@@]3(F)[C@@H](O)C[C@@]12C [Fluocinonide] | 75.9 ± 53 | 179 | 127 ± 39 | 129 | – | 156 ± 2.6 | 94.6 ± 31 | 175.6 ± 0.94 | –

Compound | cell viability [1] | cell viability [2] | cell viability [3] | cell viability [4] | cell viability [5] | cell viability [6] | cell viability [7] | cell viability [8] | cell viability [9]
NCCC(O)(P(=O)(O)O)P(=O)(O)O [Pamidronate] | 167 ± 8.5 | 112 | 56 ± 19 | 144 | – | 137 ± 19 | – | 143.9 ± 0.96 | –
O=C(O)CC(O)CC(O)C=Cc1c(C2CC2)nc2ccccc2c1-c1ccc(F)cc1 (centres undefined) [Pitavastatin] | 119 ± 18 | 125 | 102 ± 19 | – | 171 | 74.9 ± 9.2 | 93.6 ± 47 | 92.2 ± 11 | –
NS(=O)(=O)c1cc2c(cc1Cl)NCNS2(=O)=O [Hydrochlorothiazide] | 95 ± 30 | 106 | 134 ± 72 | 92.7 | 177 | 105 ± 3 | 101 ± 3.8 | 139 ± 11 | –
CC12C=CC(=O)C=C1CCC1C2C(O)CC2(C)C1CCC2(O)C(=O)CO (centres undefined) [Prednisolone] | 135 ± 39 | 175 | 166 ± 82 | 132 | – | 173 ± 4.8 | 114 ± 2.7 | – | –
CC1CC2C3CCC4=CC(=O)C=CC4(C)C3(Cl)C(O)CC2(C)C1(OC(=O)c1ccco1)C(=O)CCl (centres undefined) [Mometasone furoate] | 94.8 ± 29 | 151 | 118 ± 30 | 115 | – | 139.5 ± 0.18 | 83.5 ± 7.3 | – | –
CC12C=CC(=O)C=C1CCC1C3CC(O)C(O)(C(=O)CO)C3(C)CC(O)C12F (centres undefined) [Triamcinolone] | 117 ± 18 | 176 | 112.2 ± 0.86 | 130 | – | 121 ± 8.9 | 121 ± 18 | 185 ± 5.1 | –
CCOC(=O)OC1(C(=O)OCCl)CCC2C3CCC4=CC(=O)C=CC4(C)C3C(O)CC21C (centres undefined) [Loteprednol etabonate] | 90.8 ± 59 | 196 | 150 ± 70 | 123 | – | 158 ± 33 | 105 ± 11 | 198 ± 12 | –
CC1CC2C3CC(F)C4=CC(=O)C=CC4(C)C3(F)C(O)CC2(C)C1(O)C(=O)CO (centres undefined) [Flumethasone] | 144 ± 49 | 180 | 140 ± 56 | 145 | – | 166 ± 22 | 93.2 ± 12 | 163 ± 5.2 | –
CCc1c2c(nc3ccc(OC(=O)N4CCC(N5CCCCC5)CC4)cc13)-c1cc3c(c(=O)n1C2)COC(=O)C3(O)CC (centres undefined) [Irinotecan] | 110 ± 6 | 133 | 174 ± 80 | – | 140 | 107 ± 6.1 | 67.4 ± 6.7 | 113 ± 8.8 | 121 ± 2.2
CC12CCC(=O)C=C1CCC1C2C(O)CC2(C)C1CCC2(O)C(=O)CO (centres undefined) [Hydrocortisone] | 103 ± 13 | 126 | 132 ± 57 | 113 | – | 124 ± 4.5 | 95.6 ± 4.8 | 198 ± 13 | –
CC(C)c1c(C(=O)Nc2ccccc2)c(-c2ccccc2)c(-c2ccc(F)cc2)n1CCC(O)CC(O)CC(=O)[O-].CC(C)c1c(C(=O)Nc2ccccc2)c(-c2ccccc2)c(-c2ccc(F)cc2)n1CCC(O)CC(O)CC(=O)[O-].[Ca+2] (centres undefined) [Atorvastatin Calcium] | 89.2 ± 4.2 | 138 | 89.2 ± 26 | – | 140 | 47.7 ± 2.3 | 43.7 ± 10 | 158 ± 5.3 | 95.72 ± 0.31
CC1CC2C(C(O)CC3(C)C2CCC3(O)C(=O)CO)C2(C)C=CC(=O)C=C12 (centres undefined) [Methylprednisolone] | 145 ± 24 | 156 | 123 ± 34 | 136 | – | 154 ± 11 | 119 ± 8.1 | 194 ± 12 | –
CC(C)(C#N)c1cc(Cn2cncn2)cc(C(C)(C)C#N)c1 [Anastrozole] | 160 ± 20 | 149 | 108 ± 23 | 120 | 120 | 111 ± 11 | 132 ± 22 | 124.2 ± 0.85 | –
CC(C)[N+]1(C)C2CCC1CC(OC(=O)C(CO)c1ccccc1)C2.[Br-] (centres undefined) [Ipratropium Bromide] | 138 ± 45 | 151 | 158 ± 79 | 108 | – | 148 ± 5.2 | 103 ± 15 | 180 ± 23 | –
Cc1ccc(C)c(OCCCC(C)(C)C(=O)O)c1 [Gemfibrozil] | 99.9 ± 25 | 118 | 131 ± 54 | 112 | – | 124 ± 17 | 98.3 ± 12 | – | –
CC(=O)OCC(=O)C1(O)CCC2C3CCC4=CC(=O)C=CC4(C)C3C(O)CC21C (centres undefined) [Prednisolone Acetate] | 119 ± 47 | 185 | 134 ± 37 | 123 | – | 152.4 ± 0.65 | 97.2 ± 1.2 | 182 ± 22 | –
CCCC(=O)OC1(C(=O)COC(C)=O)CCC2C3CC(F)C4=CC(=O)C=CC4(C)C3(F)C(O)CC21C (centres undefined) [Difluprednate] | 110 ± 13 | 137 | 134 ± 37 | 116 | – | 177 ± 21 | 128 ± 7.3 | 175 ± 11 | –
